From PubChem BioAssay AID1619 (SRMLSC, 2009)
Among all 220,000 compounds or so, about 830 (0.38%) were called active.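 How the source made its calls: active means compound inhibiting the enzyme by more than half at any dose during confirmatory dose-response retesting; inconclusive means strong single-dose inhibitors picked by rank but not retested; inactive means the rest.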 Not all results are given here. Results with a measured potency or affinity are listed apart.

Each compound was assayed against Leucine aminopeptidase (Plasmodium falciparum (isolate 3D7)) (UniProt Q8IL11) (assay: P. falciparum M17LAP inhibitors, primary screen, biochemical, fluorogenic H-Leu-NHMec substrate, 1536-well (AID 1619;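 further: plate controls were full reaction with DMSO carrier for no effect and no enzyme background for full effect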)). Details: recombinant M17LAP, H-Leu-NHMec fluorogenic kinetic assay; at 30 µM; hits give high values.
Chain of Leucine aminopeptidase (Plasmodium falciparum (isolate 3D7)) (Q8IL11 whole entry, looked up): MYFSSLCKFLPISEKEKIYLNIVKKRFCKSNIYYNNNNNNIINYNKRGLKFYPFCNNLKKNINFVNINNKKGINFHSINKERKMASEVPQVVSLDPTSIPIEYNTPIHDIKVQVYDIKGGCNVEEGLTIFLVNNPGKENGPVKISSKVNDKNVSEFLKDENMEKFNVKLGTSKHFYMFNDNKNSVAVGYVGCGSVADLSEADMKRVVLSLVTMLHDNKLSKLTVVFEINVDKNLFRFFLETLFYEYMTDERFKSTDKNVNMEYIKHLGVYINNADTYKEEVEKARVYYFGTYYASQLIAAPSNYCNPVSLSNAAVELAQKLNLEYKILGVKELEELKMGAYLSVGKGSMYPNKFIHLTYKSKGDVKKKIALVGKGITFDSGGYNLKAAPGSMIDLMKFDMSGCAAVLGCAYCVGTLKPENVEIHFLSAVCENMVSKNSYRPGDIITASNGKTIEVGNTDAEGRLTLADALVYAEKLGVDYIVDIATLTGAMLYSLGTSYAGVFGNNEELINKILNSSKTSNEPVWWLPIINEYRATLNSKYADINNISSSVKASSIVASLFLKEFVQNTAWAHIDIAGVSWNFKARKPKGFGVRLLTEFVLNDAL

inhibition, inactive:
CC1=C(C)CC(C(=O)Nc2nc(-c3ccc(F)cc3)c(C)s2)C(C(=O)O)C1 (stereo unspecified) 48.9%, CCc1noc(C)c1C(=O)Nc1nc(-c2cc(C)ccc2C)c(C)s1 -3.18%, CC(=O)C1=C(O)C(=O)N(Cc2ccco2)C1c1ccc(F)cc1 (stereo unspecified) 11%, CC(=O)C1=C(O)C(=O)N(Cc2ccco2)C1c1ccccc1 (stereo unspecified) 6.17%, Cc1ccc(S(=O)(=O)N2CCCC2C(=O)N2CCCCCC2)cc1 (stereo unspecified) -4.09%, COc1ccc2c(C(F)(F)F)cc(=O)oc2c1C -5.82%, CC(Sc1nc(-c2ccccc2)cs1)C(=O)Nc1ccc(Cl)cn1 (stereo unspecified) 13.8%, CC(Sc1nc(-c2ccc(F)cc2)cs1)C(=O)Nc1ccc(Cl)cn1 (stereo unspecified) 15.1%, Cn1c(=O)c(C(=O)Nc2ccccc2S(N)(=O)=O)c(O)c2ccccc21 -0.17%, COC(=O)C(C)(C)ONC(=O)Nc1ccccc1Cl -4.74%, CCN(CC)C(=O)c1ccc(N)cc1 7.5%, COc1ccc(Oc2ccc(/C=C/C(=O)c3ccc(O)cc3)cc2[N+](=O)[O-])cc1 12.4%, CC(C)(C)C1(C)OC(C(N)=O)C(C(N)=O)O1 (stereo unspecified) 8.29%, Cc1cc(=O)oc2c1c(C(F)(F)F)nn2-c1ccccc1 2.02%, CCOC(=O)C1CSC(CC(=O)Nc2ccc(Cl)cc2)C(=O)N1 (stereo unspecified) 13.4%, CCOC(=O)C1CSC(CC(=O)Nc2ccc(OC(F)(F)F)cc2)C(=O)N1 (stereo unspecified) 14%, CC(OC(=O)c1cn(-c2ccccc2)nc1-c1cccnc1)C(N)=O (stereo unspecified) 1.32%, O=C(COC(=O)c1ccc(S(=O)(=O)NCc2ccco2)cc1)Nc1ncc(Cl)cc1Cl -2.24%, N/C(Cc1ccc(Cl)cc1Cl)=N\OC(=O)c1ccccc1 0.73%, CCOc1ccc(OCc2cccc(C(=O)N(CC)CC)c2)cc1 -4.73%, COc1ccc(OCc2cccc(C(=O)O)c2)cc1 53.7%, O=C(Nc1ccc(C(=O)O)cc1)/C(=C\c1ccco1)NC(=O)c1ccccc1 45.7%, CN(C(=O)CSCC(=O)O)C1CCCCC1 -10.4%, CCOC(=O)/C(N=Nc1ccc(Cl)cc1)=C(/O)c1ccc([N+](=O)[O-])cc1 3.08%, Nc1[nH]ncc1-c1ccccc1 -3.57%, Nc1[nH]ncc1-c1ccc(F)cc1 55.5%, COC(=O)c1cc(C(=O)OC)n(Cc2ccc(Br)cc2)n1 -9.56%, CC(=O)c1c(C)[n+]([O-])c2ccc3c(non3O)c12 10.2%, CC[n+]1ccccc1/C=C/c1ccc(N(C)C)cc1 56.5%, C[n+]1c(/C=C/c2ccc3c(c2)OCO3)ccc2ccccc21 0.47%, CN(C)c1ccc(/C=C/c2ccc3c4ccccc4ccc3[n+]2-c2ccccc2)cc1 13.1%, CC[n+]1ccc(/C=C/c2ccc(N(C)C)cc2)c2ccccc21 50.7%, C=CC(C)(C)c1cc2cc3ccoc3cc2oc1=O 3.93%, Cc1nc(C)c(-c2ccn(S(=O)(=O)c3ccc(Cl)cc3)n2)o1 -15.8%, Cc1ccc(OCc2ccc(C(=O)NN)o2)c([N+](=O)[O-])c1 -2.38%, COC(=O)c1ccc(COc2ccc(C)cc2[N+](=O)[O-])o1 5.81%, CCN1CCN(CCn2c(=S)[nH]c3cc4c(cc3c2=O)OCO4)CC1 10.8%, COc1ccc(C2CCN(CC(=O)N(C)C)CC2O)cc1 (stereo unspecified) -0.46%, Cc1ccccc1NC(=O)COC(=O)c1c[nH]c(=O)[nH]c1=O -3.99%, CN(c1ccccc1C(=O)N1CCN(c2cccc(Cl)c2)CC1)S(C)(=O)=O -10.5%, O=C1CC(=O)C(n2cncn2)C(c2cccc(Cl)c2)C1 (stereo unspecified) -45.4%, O=C1CC(=O)C(n2cncn2)C(c2ccc(Cl)cc2)C1 (stereo unspecified) 41.7%, CCOc1c(Br)cc(/C=C2/SC(=O)N(CC(=O)N3CCCC3)C2=O)cc1OC -3.92%, CCOc1ccc(C(=O)NCC(=O)N2CCc3ccccc3C2)cc1OCC -4.26%, COC(=O)COc1ccc(/C=C2/SC(=O)N(CC(=O)N3CCCC3)C2=O)cc1Br 14.7%, COc1cccc(/C=C2/SC(=O)N(C)C2=O)c1OCc1ccc(C(=O)O)cc1 25.1%, COC(=O)COc1cc(Br)c(/C=C2/SC(=O)N(CC(=O)N3CCCC3)C2=O)cc1OC 26.7%, NC(=O)COc1ccccc1/C=C1/SC(=O)N(CC(=O)N2CCc3ccccc3C2)C1=O -2.36%, COc1cc(/C=C2\SC(=Nc3ccc(F)cc3)N(c3ccc(F)cc3)C2=O)ccc1OCC(=O)O 38.3%, CCOc1cc(/C=C2\SC(=Nc3ccc(F)cc3)N(c3ccc(F)cc3)C2=O)ccc1OCC(=O)O 42.8%, COC(=O)c1cccc(NC(=O)Cc2nc(-c3ccccc3)sc2-c2ccc(C)cc2)c1 1.12%, COc1ccc(CN2CCN(C)CC2)cc1OCc1ccccc1 -2.4%, Cc1ccc(C(=O)N2CCSC2=S)cc1 8.96%, CCc1nc(Sc2nc(C)cc(C)n2)c2oc3ccccc3c2n1 -4.31%, CCOC(=O)c1ccc(S(=O)(=O)NNC(=O)COc2ccccc2C)cc1 -5.37%, O=C(CSc1nnc(CN2CCCCCC2=O)n1-c1ccccn1)NCC(F)(F)F -5.65%, C/C(=C\c1ccccc1)CN1CCC(C(=O)N2CCC(C)CC2)CC1 1.41%, COCc1nnc(NC(=O)c2cc(C(=O)OC)cc([N+](=O)[O-])c2)s1 6.44%, COCCSc1nnc(NC(=O)c2ccc([N+](=O)[O-])cc2)s1 -6.15%, CCc1nn(-c2ccccc2)c(N)c1-c1ccc(OC)c(OC)c1 1.87%, COC(=O)c1ccc(/C=C/c2ccc3cccc(OC)c3n2)cc1 0.52%, COc1cc(/C=C/c2ccc3cccc([N+](=O)[O-])c3n2)ccc1OCC(=O)O 20.7%, O=[N+]([O-])c1ccc(/C=C/c2ccc3cccc([N+](=O)[O-])c3n2)cc1 -6.24%, CSc1ccc(/C=C/c2ccc3cccc(O)c3n2)cc1 14.9%, CCCn1nnc(NC(=O)c2ccco2)n1 -183%, CCC(C)n1c(SCC(=O)NC(=O)Nc2ccc3c(c2)OCCO3)nc2ccccc2c1=O (stereo unspecified) -1.6%, CCOC(=O)c1cn2nc(Oc3ccc(OC)cc3)ccc2n1 9.2%, CCCCCOC(=O)NC1CCS(=O)(=O)C1 (stereo unspecified) -3.96%, CCOC(=O)C1(CCSC)NC(c2ccco2)C2C(=O)N(CC)C(=O)C21 (stereo unspecified) 5.79%, CC(C)C(=O)NCCc1c[nH]c2ccccc12 3.48%, CCC(=O)NCCc1c[nH]c2ccccc12 -4.01%, CSc1n[nH]c(=O)n1-c1ccc(Cl)cc1 -4.84%, Cc1sc(NC(=O)c2ccc(Cl)s2)c(C(N)=O)c1C -3.24%, O=[N+]([O-])c1ccc(Sc2ccccn2)nc1 6.7%, O=[N+]([O-])c1ccc(Sc2ccccc2)nc1 -3.15%, Cc1ccc2oc(=O)c3cnn(CC(=O)NCCc4ccsc4)c3c2c1 11.8%, CCOC(=O)Cn1nnnc1CN(Cc1ccc(OC)cc1)Cc1cc2cc(CC)ccc2[nH]c1=O 7.13%, CCc1cccc2c(=O)c(C(=O)N3CCCCCC3)c[nH]c12 3.21%, CCN1CCc2c(OCC(=O)N3CCCc4ccccc43)cccc2C1=O 0.37%, CCc1c(C)sc(NC(=O)C2CCCCC2C(=O)O)c1C(N)=O (stereo unspecified) 50.6%, CC(C)=C1C2CCC1C(C(=O)Nc1sc(C)c(-c3ccc(C(C)C)cc3)c1C(N)=O)C2C(=O)O (stereo unspecified) -4%, COC(=O)c1c(NC(=O)/C=C/C(=O)O)sc(C)c1-c1ccc(C(C)C)cc1 15.5%, CCc1ccc(-c2c(C)sc(NC(C)=O)c2C(N)=O)cc1 41.9%, Cc1sc(NC(=O)/C=C/C(=O)O)c(C(N)=O)c1-c1ccc(C(C)(C)C)cc1 21.9%, Cc1sc(NC(=O)CCC(=O)O)c(C(N)=O)c1-c1ccccc1 18%, Cc1sc(NC(=O)C2CCCCC2C(=O)O)c(C(N)=O)c1C (stereo unspecified) 45%, Cc1sc(NC(=O)C2C3CCC(C3)C2C(=O)O)c(C(N)=O)c1-c1ccc(C(C)(C)C)cc1 (stereo unspecified) 39.7%, COc1ccccc1-c1n[nH]c(=S)n1N -6.79%, COC(=O)/C(=C/c1ccccc1)NC(=O)c1ccco1 0.48%, COC(=O)c1ccc(CN2CCN(Cc3ccc(F)cc3)C(CCO)C2)cc1 (stereo unspecified) -9.03%, Cc1ccc(NC(=O)C(CC(C)C)NC(=O)C2CCC(C)CC2)nc1 (stereo unspecified) -1.65%, CC(C)NC(=O)COC(=O)c1ccc(Cl)c(S(=O)(=O)N2CCCC2)c1 4.58%, Cc1ccc2cc(CCNC(=O)c3ccco3)c(=O)[nH]c2c1C -13.9%, O=C(CCC(=O)NNC(=O)COc1ccccc1)NCc1ccccc1 -10.8%, CC(=O)C1=C(O)C(=O)N(CCCO)C1c1ccccc1 (stereo unspecified) 27.1%, O=C(c1ccc(S(=O)(=O)N2CCCCC2)cc1)N(c1ccccn1)C1CCCCC1 0.89%
